Results published in ChEMBL document CHEMBL4513146, “CO-ADD screening of Karazin Kharkiv National University (Ukraine) compounds”.
Potency and affinity values are given separately.

Legend:
Klebsiella pneumoniae = conditions: Concentration 32 ug.mL-1;; ASSAY_TEST Inhibition of Bacterial Growth; detection method Absorption (OD600); MEDIA CAMHB; plate type 384well; NBS; CORNING #3640; time 18 hr
Candida albicans = conditions: Concentration 32 ug.mL-1; ASSAY_TEST Inhibition of Fungal Growth; detection method Absorption (OD530)
Cryptococcus neoformans = conditions: Concentration 32 ug.mL-1; ASSAY_TEST Inhibition of Fungal Growth; detection method Resazurin; Absorption (OD600-OD570); plate type 384well; NBS; CORNING #3640

Compound Cc1cc(C)c(C(=O)CSc2nnc3c(=O)n(-c4ccc(F)cc4)ccn23)cc1C has an Inhibition (Klebsiella pneumoniae) of 7.49%, an Inhibition (Candida albicans) of 4.64% and an Inhibition (Cryptococcus neoformans) of -8.78%.
With O=C(CSc1nnc2c(=O)n(-c3cccc(F)c3)ccn12)Nc1ccc(Br)cc1 the Inhibition (Klebsiella pneumoniae) was 9.48%, the Inhibition (Candida albicans) was 6.65% and the Inhibition (Cryptococcus neoformans) was -9.7%.
Cc1cc(C)cc(Nc2nc(C)cc3nn(CC(=O)Nc4cccc(Cl)c4)c(=O)n23)c1 showed an Inhibition (Klebsiella pneumoniae) of 7.28%, an Inhibition (Candida albicans) of 4.92% and an Inhibition (Cryptococcus neoformans) of -8.23%.
For O=C(Cn1nc2ccc(-c3ccccc3)nn2c1=O)N1CCN(c2ccc(F)cc2)CC1, the Inhibition (Klebsiella pneumoniae) was 3.94%, the Inhibition (Candida albicans) was -0.37% and the Inhibition (Cryptococcus neoformans) was -5.73%.
For Cc1ccc(-c2ccc3nn(CC(=O)Nc4cccc(Cl)c4)c(=O)n3n2)cc1C, the Inhibition (Klebsiella pneumoniae) was 4.06%, the Inhibition (Candida albicans) was 0.61% and the Inhibition (Cryptococcus neoformans) was -15.53%.
COc1ccc(NC(=O)Cn2nc3c(N4CCOCC4)nccn3c2=O)cc1Cl gave an Inhibition (Klebsiella pneumoniae) of -0.16%, an Inhibition (Candida albicans) of 2.64% and an Inhibition (Cryptococcus neoformans) of -7.27%.
In the case of CCOC(=O)c1cccc(NC(=O)CSc2nc3ccccc3n3c(C(C)C)nnc23)c1, the Inhibition (Klebsiella pneumoniae) is reported as 16.4%, the Inhibition (Candida albicans) is reported as 0.96% and the Inhibition (Cryptococcus neoformans) is reported as -15.16%.
For Cc1ccc(NC(=O)Cn2nc3c4c5c(sc4ncn3c2=O)CCCC5)c(Cl)c1, the Inhibition (Klebsiella pneumoniae) was 3.19%, the Inhibition (Candida albicans) was 9.32% and the Inhibition (Cryptococcus neoformans) was -16.36%.
COc1ccc(CNC(=O)Cn2nc3c(N4CCN(c5ccccc5)CC4)nccn3c2=O)cc1 showed an Inhibition (Klebsiella pneumoniae) of 14.33%, an Inhibition (Candida albicans) of 4.36% and an Inhibition (Cryptococcus neoformans) of -9.25%.
Cc1ccc(CNC(=O)Cn2nc3c(SC4CCCCC4)nccn3c2=O)cc1 showed an Inhibition (Klebsiella pneumoniae) of 14.28%, an Inhibition (Candida albicans) of -1.05% and an Inhibition (Cryptococcus neoformans) of -11.99%.
Compound COc1cccc(NC(=O)Cn2nc3ccc(-c4ccc(C)c(C)c4)nn3c2=O)c1 has an Inhibition (Klebsiella pneumoniae) of -6.86%, an Inhibition (Candida albicans) of 8.09% and an Inhibition (Cryptococcus neoformans) of -10.05%.
In the case of CCc1nnc2c(=O)n(CC(=O)Nc3ccc(C(C)C)cc3)c3ccccc3n12, the Inhibition (Klebsiella pneumoniae) is reported as 15.72%, the Inhibition (Candida albicans) is reported as -0.82% and the Inhibition (Cryptococcus neoformans) is reported as -28.42%.
COc1cccc(-n2ccn3c(SCc4cc(C)ccc4C)nnc3c2=O)c1 showed an Inhibition (Klebsiella pneumoniae) of 8.78%, an Inhibition (Candida albicans) of 2.61% and an Inhibition (Cryptococcus neoformans) of -5.92%.
Work on COc1ccc(NC(=O)Cn2nc3cc(C)nc(Nc4ccc(F)cc4)n3c2=O)cc1F yielded an Inhibition (Klebsiella pneumoniae) of 11.33%, an Inhibition (Candida albicans) of 2.69% and an Inhibition (Cryptococcus neoformans) of -3.63%.
In the case of COC(=O)c1cccc(NC(=O)Cn2nc3ccc(-c4ccc(C)c(C)c4)nn3c2=O)c1, the Inhibition (Klebsiella pneumoniae) is reported as 6.94%, the Inhibition (Candida albicans) is reported as 2% and the Inhibition (Cryptococcus neoformans) is reported as -13.54%.
Work on COc1ccccc1N1CCN(C(=O)CSc2nc3ccccc3n3c(C(C)C)nnc23)CC1 yielded an Inhibition (Klebsiella pneumoniae) of 6.45%, an Inhibition (Candida albicans) of -2.8% and an Inhibition (Cryptococcus neoformans) of -16.67%.
Work on O=C(Cn1nc2ccc(-c3ccccc3)nn2c1=O)Nc1ccc(F)cc1 yielded an Inhibition (Klebsiella pneumoniae) of 7.53%, an Inhibition (Candida albicans) of 0.88% and an Inhibition (Cryptococcus neoformans) of -10.36%.
O=C(Cn1nc2c(N3CCSCC3)nc3ccccc3n2c1=O)Nc1ccc(Br)cc1 was tested, and the Inhibition (Klebsiella pneumoniae) was 7.3%, the Inhibition (Candida albicans) was 11.24% and the Inhibition (Cryptococcus neoformans) was -9.72%.
With COc1ccc(NC(=O)Cn2nc3c4cc(-c5ccc(C)c(C)c5)nn4ccn3c2=O)cc1 the Inhibition (Klebsiella pneumoniae) was 9.06%, the Inhibition (Candida albicans) was 19.37% and the Inhibition (Cryptococcus neoformans) was -31.22%.
CCCCN(CC)c1ccc2nnc(CCc3nc(-c4ccc(OCc5ccccc5)cc4)no3)n2n1 gave an Inhibition (Klebsiella pneumoniae) of 10.12%, an Inhibition (Candida albicans) of 5.5% and an Inhibition (Cryptococcus neoformans) of -16.46%.
CCOC(=O)C1CCCN(C(=O)Cn2nc3n(CC(C)C)c(=O)c4sccc4n3c2=O)C1 (centres undefined) showed an Inhibition (Klebsiella pneumoniae) of 8.18%, an Inhibition (Candida albicans) of -1.48% and an Inhibition (Cryptococcus neoformans) of -14.07%.
CCOc1ccccc1NC(=O)Cn1nc2c(N3CCN(c4ccccc4C)CC3)nccn2c1=O showed an Inhibition (Klebsiella pneumoniae) of -9.36%, an Inhibition (Candida albicans) of 21.63% and an Inhibition (Cryptococcus neoformans) of -5.29%.
CCc1cccc(NC(=O)Cn2nc3c(SCc4ccc(Cl)cc4)nccn3c2=O)c1 showed an Inhibition (Klebsiella pneumoniae) of 7.77%, an Inhibition (Candida albicans) of 22.52% and an Inhibition (Cryptococcus neoformans) of -20.82%.
O=c1c2nn(Cc3cccc(F)c3)c(=O)n2ccn1-c1ccccc1 was tested, and the Inhibition (Klebsiella pneumoniae) was 3.5%, the Inhibition (Candida albicans) was 1.62% and the Inhibition (Cryptococcus neoformans) was -10.61%.
CCCCOc1ccc(-c2cc3c4nnc(SCC(=O)Nc5ccc(C)c(C)c5)n4ccn3n2)cc1 showed an Inhibition (Klebsiella pneumoniae) of 4.46%, an Inhibition (Candida albicans) of -1.19% and an Inhibition (Cryptococcus neoformans) of -6.11%.
With COc1cccc(CN(c2cc(F)cc(F)c2)S(=O)(=O)c2ccc3nnc(C)n3c2)c1 the Inhibition (Klebsiella pneumoniae) was 6.42%, the Inhibition (Candida albicans) was 1.34% and the Inhibition (Cryptococcus neoformans) was -5.08%.
Compound COc1ccc(NC(=O)Cn2nc3ccc(-c4ccc(Cl)cc4)nn3c2=O)cc1 has an Inhibition (Klebsiella pneumoniae) of 12.68%, an Inhibition (Candida albicans) of 0.32% and an Inhibition (Cryptococcus neoformans) of -12.45%.
For N#CCn1nc2n(Cc3ccccc3)c(=O)c3ccccc3n2c1=O, the Inhibition (Klebsiella pneumoniae) was 8.96%, the Inhibition (Candida albicans) was -1.85% and the Inhibition (Cryptococcus neoformans) was -7.48%.
